A549 tox: A549 cytotoxicity, counter-screen for Nrf2 inhibitors. Potency, µM (series often up to 46 µM), most hits filed as inhibitors. AID 504648. A549 ARE-Fluc cells, CellTiter-Fluor viability, 18-24 h. 390,000 compounds, 0.16% hits
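A549 ARE_Fluc cells in 5% FBS OPTI-MEM were exposed to compounds in concentration-response for 18-24 h at 37 deg C. Viability was read by CellTiter-Fluor fluorescence (Ex 405/Em 525) after 30 min, before the luciferase read.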
KB-V1 cytotox: kills drug-selected multidrug resistant KB-V1 cells; 400,000 compounds, 3.4% hits; KB-V1 MDR cells viability, CellTiter-Glo, 72 h; Potency, µM (titrated, usually from 46.1 µM), most hits filed as cytotoxic; AID 1347076; also: nearly all actives have a fitted effect of over 60% in size
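KB-V1 MDR subline cells in DMEM (phenol-red free, 10% FBS) exposed to compounds in qHTS concentration series for 72 h at 37 degrees C. Viability read by CellTiter-Glo luminescence; concentration-effect curves fitted after normalization and correction.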
Giardia kill: Giardia lamblia killing | Giardia lamblia trophozoite viability | activity change, % at 7.66 µM, hits read low | 340,000 compounds, 0.15% hits; in the data active = activity change below about -80%; inconclusive = between about -30% and that limit;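 also: parasites exposed to compound for two days anaerobically before the ATP read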
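Killing of trophozoites was scored by loss of ATP luminescence after a 48 hrs anaerobic exposure to compounds at 37 deg C, using 100 cells per well.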
Nrf2 inh: blocks Nrf2 signaling; A549 ARE-Fluc reporter, luciferase luminescence, 18-24 h; Potency, µM (series often up to 46 µM), actives largely listed as inhibitors; 360,000 compounds, 2.1% hits; AID 504444; also: nearly all actives have a fitted effect of over 60% in size
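In this cell-based qHTS, ARE-driven firefly luciferase in A549 cells reports Nrf2 activity; the luminescent signal after BugLite lysis is the measured value, with a prior CellTiter-Fluor read for cell health.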
KB-3-1 tox: kills parental KB-3-1 adenocarcinoma cells | KB-3-1 viability, CellTiter-Glo ATP luminescence, 72 h | Potency, µM (highest dose often 46.1 µM), most hits filed as cytotoxic | 400,000 compounds, 1.4% hits | AID 1347075; also: nearly all actives have a fitted effect of over 60% in size
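KB-3-1 parental drug-naive adenocarcinoma cells in DMEM/10% FBS, incubated 72 h at 37 C with pin-transferred compounds across a concentration series. Viability by CellTiter-Glo luminescence; concentration-response curves fitted after normalization.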
PI4K2A inh: blocks human PI4K2A kinase activity | Q9BTU6 | purified PI4K2A, ADP-Glo luminescence, 1 h; hits give low values | activity change, negative = inhibition, % at 76.9 µM | 420,000 compounds, 0.13% hits; in the data active = activity change below about -50%; inconclusive = mostly about -30% to -49%
Target sequence (Q9BTU6 whole entry, looked up): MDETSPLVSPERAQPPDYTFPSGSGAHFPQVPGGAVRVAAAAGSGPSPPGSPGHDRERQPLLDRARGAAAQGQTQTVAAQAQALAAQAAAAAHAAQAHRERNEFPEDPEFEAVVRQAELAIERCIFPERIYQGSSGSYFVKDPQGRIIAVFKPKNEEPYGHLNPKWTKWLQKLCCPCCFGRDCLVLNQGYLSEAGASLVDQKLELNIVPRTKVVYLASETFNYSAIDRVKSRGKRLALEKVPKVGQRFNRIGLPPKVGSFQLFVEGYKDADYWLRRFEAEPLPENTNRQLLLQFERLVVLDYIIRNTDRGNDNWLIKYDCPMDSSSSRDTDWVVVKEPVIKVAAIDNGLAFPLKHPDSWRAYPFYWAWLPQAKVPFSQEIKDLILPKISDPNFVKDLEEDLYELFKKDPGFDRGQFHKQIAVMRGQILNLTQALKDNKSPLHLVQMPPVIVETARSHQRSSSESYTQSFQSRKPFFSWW
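PI4K2A activity was measured by ADP-Glo luminescence: enzyme (4 ug/mL stock) and phosphatidylinositol (1.2 mM stock) in Tris pH 7.5/MgCl2/EGTA/Triton X-100 buffer were reacted with ATP (300 microM stock) for one hour at ambient temperature.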
Hits are given with their value. A selection: hits, their analogues and other compounds. The true share with any hit is near 5.7%. Unless noted, calls follow the shape of the dose curve; as a rule, active = well fitted curve in the direction sought with a large enough effect; inconclusive = small, poorly fitted or top-dose-only effect, or another doubt; inactive = no such curve, though single readings can be large; an effect the other way counts as inactive or inconclusive.

Screening COC1=C(N)C(=O)c2nc(C)ccc2C1=O returned A549 tox inactive, KB-V1 cytotox inconclusive, Giardia kill inactive, Nrf2 inh inconclusive, KB-3-1 tox 4.6µM and PI4K2A inh inactive.
Screening O=C(CN1C(=O)/C(=C\c2ccccc2Cl)Sc2ccccc21)NCCCN1CCOCC1 returned A549 tox inconclusive, KB-V1 cytotox inactive, Giardia kill inactive, Nrf2 inh 21µM, KB-3-1 tox inactive and PI4K2A inh inactive.
Screening O=[N+]([O-])c1cccc(/C=C/c2nc[nH]c2[N+](=O)[O-])c1 returned A549 tox inactive, KB-V1 cytotox inactive, Giardia kill -81, Nrf2 inh inactive, KB-3-1 tox inactive and PI4K2A inh inactive.
`CS(=O)(=O)N1CCc2cc(S(=O)(=O)N3CCN(Cc4ccc5c(c4)OCO5)CC3)ccc21` gave A549 tox inactive, KB-V1 cytotox 21µM, Giardia kill inactive, Nrf2 inh inconclusive, KB-3-1 tox inactive and PI4K2A inh inactive.
Screening CCOc1ccc(S(=O)(=O)n2cc(-c3ccccc3)c(N)n2)cc1 returned A549 tox inactive, KB-V1 cytotox inactive, Giardia kill inactive, Nrf2 inh inconclusive, KB-3-1 tox inactive and PI4K2A inh inactive.
Screening CCCCCn1c(=O)[nH]c2cc(C(=O)NCc3ccc4c(c3)OCO4)ccc2c1=O returned A549 tox inactive, KB-V1 cytotox inactive, Giardia kill inactive, Nrf2 inh inactive, KB-3-1 tox inactive and PI4K2A inh inactive.
Screening Cc1noc(C)c1-c1ccc2nc[nH]c(=O)c2c1 returned A549 tox inactive, KB-V1 cytotox inconclusive, Giardia kill inactive, Nrf2 inh inactive, KB-3-1 tox 13µM and PI4K2A inh inactive.
Screening CCCCNC[C@@]12CO[C@H](c3ccc(Cl)cc3)N1[C@@H](c1ccc(Cl)cc1)SC2 returned PI4K2A inh inactive.
`CC(=O)N1CCc2c(sc3c2c(=O)n(-c2ccccc2Cl)c(=O)n3C)C1` gave A549 tox inactive, KB-V1 cytotox inactive, KB-3-1 tox inactive and PI4K2A inh inactive.
For CN1C(=S)SC(C)(C)C1N(O)C(=O)Nc1ccc(Cl)cc1 (stereo not given) the results were A549 tox inactive, KB-V1 cytotox inactive, Giardia kill inactive, Nrf2 inh inactive, KB-3-1 tox inactive and PI4K2A inh inactive.
For CCn1ccc2cc(S(=O)(=O)N3CCCN(C(=O)Nc4cccc(Cl)c4)CC3)ccc21 the results were A549 tox inactive, KB-V1 cytotox 10.3µM, KB-3-1 tox inconclusive and PI4K2A inh inactive.
CCC(NC(=O)c1ccccc1O)c1ccccc1 (stereo not given) was read as A549 tox inactive, KB-V1 cytotox 16µM, Giardia kill inactive, KB-3-1 tox inactive and PI4K2A inh inactive.
For Cn1nc(-c2ccncc2)nc2c(=O)n(C)c(=O)nc1-2 the results were A549 tox 2.9µM, KB-V1 cytotox inconclusive, Giardia kill -88, Nrf2 inh 2.3µM and KB-3-1 tox 1.8µM.
CSc1nc2ccccc2cc1/C=C(\C#N)c1cccc(C)c1 was read as A549 tox inactive, KB-V1 cytotox 15µM, Giardia kill inactive, Nrf2 inh inactive, KB-3-1 tox 15µM and PI4K2A inh inactive.
`CN1CCN(Nc2nn3c(=O)c4ccccc4nc3s2)CC1` gave KB-V1 cytotox inconclusive and KB-3-1 tox inactive.
For Brc1ccc(-c2nnc3c4ccccc4nc(N4CCOCC4)n23)cc1 the results were A549 tox inactive, KB-V1 cytotox 2.6µM, Giardia kill inactive, Nrf2 inh inactive, KB-3-1 tox inactive and PI4K2A inh inactive.
`COc1ccc(OC)c(S(=O)(=O)NCCc2sc(-c3cccnc3)nc2C)c1` gave A549 tox inactive, KB-V1 cytotox inconclusive, KB-3-1 tox inactive and PI4K2A inh inactive.
`C=CCN1C(=O)CSc2ccc(C(=O)NCc3ccco3)cc21` gave A549 tox inactive, KB-V1 cytotox inactive, Giardia kill inactive, Nrf2 inh inactive, KB-3-1 tox inactive and PI4K2A inh inactive.
O=C(Nc1nc(-c2ccccc2)cs1)c1cccc(S(=O)(=O)N2CCN(Cc3ccccc3)CC2)c1 was read as A549 tox inactive, KB-V1 cytotox inactive, Giardia kill inactive, Nrf2 inh inactive, KB-3-1 tox inactive and PI4K2A inh inactive.
Screening Cc1cccc(N2CCN(C(=O)c3ccnn3C)CC2)c1C returned A549 tox inactive, KB-V1 cytotox inactive, Giardia kill inactive, Nrf2 inh inactive, KB-3-1 tox inactive and PI4K2A inh inactive.

Source: PubChem (National Center for Advancing Translational Sciences (NCATS))
